Source: PubChem BioAssay (NCATS)
Where “and” joins values, the source holds several entries; their conditions need not be identical. Identical values can stand only once. Inconclusive results are not listed. Calls of active or inactive are those of the source. The call rests on the fitted dose curve; in most records, active means well fitted curve in the direction sought with a large enough effect; inconclusive means small, poorly fitted or top-dose-only effect, or another doubt; inactive means no such curve, though single readings can be large; an effect the other way counts as inactive or inconclusive.

Columns and labels:
[1] = biological target: Glutathione peroxidase 1 (Homo sapiens) (UniProt P07203); assay: Primary qHTS Assay for Inhibitors of Recombinant Selenoprotein Glutathione Peroxidase 1 (GPX1) (AID 1845191); further: nearly all actives have a fitted effect of over 65% in size; further: potency means the concentration at half of the fitted maximal effect; on activity, negative = inhibition: on the % scale 0 is the no-effect control and ±100 the full control effect
Glutathione peroxidase 1 (Homo sapiens), sequence (P07203 whole entry, looked up): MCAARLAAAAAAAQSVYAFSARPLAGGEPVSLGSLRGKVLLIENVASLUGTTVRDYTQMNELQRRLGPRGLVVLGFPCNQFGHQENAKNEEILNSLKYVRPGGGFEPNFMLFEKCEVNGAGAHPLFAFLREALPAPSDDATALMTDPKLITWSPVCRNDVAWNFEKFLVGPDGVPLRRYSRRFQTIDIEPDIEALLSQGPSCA
Summary of the method: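 GR-coupled readout: NADPH consumption tracked by fluorescence, ex 340/em 450 nm, at t=0 and after 15 min at RT. Final mix 10 nM GPX1, 1 mM GSH, 0.5 mM CHP, 0.5 mM NADPH, 100 nM GR, 0.01% BSA, following 30 min enzyme–compound preincubation.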

[2] = biological target: Phospholipid hydroperoxide glutathione peroxidase GPX4 (Homo sapiens) (UniProt P36969); assay: Primary qHTS Assay for Inhibitors of Recombinant Selenoprotein Glutathione Peroxidase 4 (GPX4) (AID 1845192); further: nearly all actives have a fitted effect of over 65% in size; further: potency means the concentration at half of the fitted maximal effect; on activity change, negative = inhibition: series mostly up to about 50 µM; on the % scale 0 is the no-effect control and ±100 the full control effect
Phospholipid hydroperoxide glutathione peroxidase GPX4 (Homo sapiens), sequence (P36969 whole entry, looked up): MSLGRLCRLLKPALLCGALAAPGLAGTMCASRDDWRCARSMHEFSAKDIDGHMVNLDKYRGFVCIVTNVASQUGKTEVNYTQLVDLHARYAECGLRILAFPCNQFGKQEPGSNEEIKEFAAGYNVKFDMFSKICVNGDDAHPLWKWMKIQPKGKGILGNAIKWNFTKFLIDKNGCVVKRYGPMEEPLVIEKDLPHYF
Summary of the method: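 Steps: GPX4 plus compound, 30 min RT; add GR/GSH/NADPH master mix; start with cumene hydroperoxide; read 340/450 nm fluorescence at 0 and 15 min. Finals were 200 nM GPX4, 1 mM GSH, 0.5 mM CHP, 0.5 mM NADPH, 100 nM GR.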

[3] = biological target: Luciferin 4-monooxygenase (Photinus pyralis) (UniProt P08659); assay: Primary firefly luciferase (FLuc) qHTS assay for identification of artifact compounds. (AID 1845220); further: nearly all actives have a fitted effect of over 60% in size;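 on activity change, negative = inhibition: series mostly up to about 54 µM; plate controls were DMSO vehicle for no effect and no enzyme for full effect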
Summary of the method: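 Enzymatic FLuc inhibition assay: compounds pre-exposed to luciferin/ATP (10 uM each) for 15 min, then purified P. pyralis enzyme at 10 nM added. Read-out: luminescence at 5 min.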

[4] = test system: Nanoluciferase (engineered Oplophorus gracilirostris luciferase); assay: Primary Nanoluciferase (NLuc) qHTS assay for identification of artifact compounds. (AID 1845222);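 further: NLuc secreted into diluted conditioned medium of S16 cells; series mostly up to about 54 µM; 0% = DMSO and -100% = no enzyme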
Summary of the method: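 S16 cell supernatant NLuc, 1:55; cpds qHTS; 15 min RT dark; Nano-Glo substrate 1:100, 5 min; luminescence; Hill fit of % inhibition.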

[5] = Primary fluorescence-based thiol-reactive (MSTI) qHTS assay for identification of artifact compounds. (AID 1845221); further: nearly all actives have a fitted effect of over 65% in size; further: potency means the concentration at half of the fitted maximal effect;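 on activity change, negative = thiol reactive: series mostly up to about 54 µM; thiol-reactive compounds lower the probe fluorescence signal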
Summary of the method: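 Reactivity toward the thiol probe MSTI (4 uM) is scored by fluorescence at Ex/Em 525/598 nm after 1 h at room temperature. Acetyl-MSTI and MSTI define the activity scale.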

COc1c(OC2OC(CO)C(O)C(O)C2O)ccc(O)c1C(=O)OCc1ccccc1O[C@@H]1O[C@H](CO)[C@@H](O)[C@H](O)[C@H]1O (stereo partly specified)
inactive: Potency [1] | Potency [2] | Potency [3] | Potency [4]

COc1cc2c(cc1O)C1(OC)Cc3ccc4c(c3C1N(C)CC2)OCO4 (stereo unspecified)
inactive: Potency [1] | Potency [2] | Potency [3] | Potency [4]

COc1ccc2c(c1)O[C@H](O[C@@H]1O[C@H](CO)[C@@H](O)[C@H](O)[C@H]1O)C(=O)N2
inactive: Potency [1] | Potency [2] | Potency [3] | Potency [4]

CC(CCC1(O)OC2CC3C4CCC5CC(O[C@@H]6O[C@H](CO)[C@@H](O)[C@H](O)[C@H]6O[C@@H]6OC[C@@H](O)[C@H](O)[C@H]6O)C(O)CC5(C)C4CCC3(C)C2C1C)CO[C@@H]1O[C@H](CO)[C@@H](O)[C@H](O)[C@H]1O (stereo partly specified)
inactive: Potency [1] | Potency [2] | activity change, negative = inhibition [3] 1.24% [at 11.6 µM] | activity change, negative = thiol reactive [5] -13.7% [at 11.5 µM] | activity, negative = inhibition [4] 4.39% [at 11.6 µM]

CC[C@H]1OC(=O)C[C@@H](O)[C@H](C)[C@@H](O[C@@H]2O[C@H](C)[C@@H](O)[C@H](N(C)C)[C@H]2O)[C@@H](CCN2C[C@H](C)C[C@H](C)C2)C[C@@H](C)C(=O)/C=C/C(C)=C/[C@@H]1CO[C@@H]1O[C@H](C)[C@@H](O)[C@@H](OC)[C@H]1OC
inactive: Potency [1] | Potency [2] | Potency [3] | Potency [5] | Potency [4]

COC(=O)[C@H](OC(C)=O)[C@H]1C(C)(C)C(=O)[C@H]2CC3=C4CC(=O)O[C@@H](c5ccoc5)[C@]4(C)CCC3[C@@]1(C)C2=O (stereo partly specified)
inactive: Potency [1] | Potency [2] | Potency [3] | Potency [5] | Potency [4]

CC1(C)CC2C3=CCC4C5(C)CCC(OC6OC(CO)C(O)C(OC7OC(CO)C(O)C(OC8OC(CO)C(O)C(OC9OC(COC%10OC(CO)C(O)C(O)C%10O)C(O)C(O)C9O)C8O)C7O)C6O)C(C)(C)C5CCC4(C)C3(C)CCC2(C(=O)O)CC1O (stereo unspecified)
inactive: activity, negative = inhibition [1] -11.7% [at 9.52 µM] | outcome [2] inactive [at 9.73 µM] | activity change, negative = inhibition [3] -5.47% [at 11.6 µM] | activity change, negative = thiol reactive [5] 31.3% [at 11.5 µM] | activity, negative = inhibition [4] 0.268% [at 11.6 µM]

CC1C(=O)CC2C3C(O)CC(C(=O)O)C12CC3(C)C (stereo unspecified)
inactive: Potency [1] | Potency [2] | Potency [3] | Potency [4]

C/C=C(\C)C(=O)O[C@H]1[C@H](O)[C@]2(COC(C)=O)[C@H](O)C[C@]3(C)C(=CCC4[C@@]5(C)CC[C@H](O[C@@H]6O[C@H](C(=O)O)[C@@H](O[C@@H]7O[C@H](CO)[C@@H](O)[C@H](O)[C@H]7O)[C@H](O)[C@H]6O[C@@H]6O[C@H](CO)[C@@H](O)[C@H](O)[C@H]6O)[C@](C)(CO)C5CC[C@]43C)[C@@H]2CC1(C)C (stereo partly specified)
inactive: Potency [1] | Potency [2] | outcome [3] inactive [at 11.6 µM] | activity change, negative = thiol reactive [5] 113% [at 11.5 µM] | activity, negative = inhibition [4] 4.32% [at 11.6 µM]

CCNC(=O)CCC/C=C\C[C@@H]1[C@@H](/C=C/C(O)CCc2ccccc2)[C@@H](O)C[C@@H]1O (stereo partly specified)
inactive: Potency [1] | Potency [2] | Potency [3] | Potency [5] | Potency [4]

CC(=O)OC1C(O)C(C)=C(CCC(C)CC(=O)O)C2(C)CCCC(C)(C)C12 (stereo unspecified)
inactive: Potency [1] | Potency [2] | Potency [3] | Potency [5] | Potency [4]

O=C(OCC12OC1C=CC(OC(=O)c1ccccc1)C2O)c1ccccc1 (stereo unspecified)
inactive: Potency [1] | Potency [2] | Potency [3] | Potency [5] | Potency [4]

CC1=C2[C@@H]([C@H](C)CC[C@H]2/C=C(\C)C(=O)O)[C@H](O)C1
inactive: Potency [1] | Potency [2] | Potency [3] | Potency [5] | Potency [4]

CO/N=C(/C(=O)N[C@@H]1C(=O)N2C(C(=O)O)=C(CSC(=O)c3ccco3)CS[C@H]12)c1csc(N)n1
inactive: Potency [3] | Potency [5] | Potency [4]
active: Potency [1] 8.06 µM and 7.18 µM | Potency [2] 7.08 µM

COC(=O)C[C@@H]1C(C(=O)O)=CO[C@@H](O[C@@H]2O[C@H](CO)[C@@H](O)[C@H](O)[C@H]2O)/C1=C\COC(=O)/C=C\c1ccccc1
inactive: Potency [1] | Potency [2] | Potency [3] | Potency [5] | Potency [4]

C[C@]1(O)CC[C@@H]2C(C(=O)O)=CO[C@@H](O[C@@H]3O[C@H](COC(=O)c4ccc(O)cc4)[C@@H](O)[C@H](O)[C@H]3O)[C@@H]21
inactive: Potency [1] | Potency [2] | Potency [3] | Potency [4]
active: Potency [5] 10.3 µM

O=C(CCCCc1ccc2ccccc2c1)C(F)(F)F
inactive: Potency [1] | Potency [2] | Potency [3] | Potency [5] | Potency [4]
